From PubChem BioAssay AID1159580 (chemical genetic matrix, 2015)
“And” between values parts separate entries of the source, which are not always exact repeats. Equal values may be shown once. Among all 5,500 compounds or so, about 2,000 (36%) were called active. Inconclusive results (about 18%) are left out. Cut-off read from the data, not from the text of the source: active = normalized growth mostly below about 0.91 (no sharp cut-off); inconclusive = no clear call, values can overlap the other calls; inactive = mostly above about 0.92. This is one part of the list.

Assay: chemical genetic growth profiling, strain panel (AID 1159580);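 note: tested at 20 µM; growth read once vehicle control cultures reached saturation at 30 °C; 1 = growth at the plate median or of vehicle wells; lower values mean less growth of the strain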
Conditions: S. cerevisiae deletion strains, growth OD

Measured: normalized growth

COc1c2c(cc3occ(-c4ccc5c(c4)OCO5)c(=O)c13)OC(C)(C)C=C2
active: locus YDR392W, strain spt3, hits give low values 0.644 | locus YGL086W, strain mad1, hits give low values 0.889 | locus YHR142W, strain chs7, hits give low values 0.857 | locus YKR001C, strain vps1, hits give low values 0.895 | locus YNL071W, strain lat1, hits give low values 0.89 | locus YOR184W, strain ser1, hits give low values 0.795
inactive: locus YAL013W, strain DEP1, hits give low values 0.989 | locus YAL021C, strain ccr4, hits give low values 1 | locus YAL026C, strain drs2, hits give low values 0.975 | locus YAL030W, strain snc1, hits give low values 0.997 | locus YBL061C, strain skt5, hits give low values 0.969 | locus YBR009C, strain hhf1, hits give low values 0.966 | locus YBR021W, strain FUR4, hits give low values 0.973 | locus YBR023C, strain chs3, hits give low values 0.967 | locus YBR171W, strain sec66, hits give low values 0.988 | locus YBR229C, strain ROT2, hits give low values 0.987 | locus YBR231C, strain swc5, hits give low values 0.989 | locus YBR279W, strain paf1, hits give low values 1.03 | locus YCL011C, strain gbp2, hits give low values 0.985 | locus YCL016C, strain dcc1, hits give low values 0.994 | locus YCL029C, strain bik1, hits give low values 0.961 | locus YCL061C, strain MRC1, hits give low values 0.996 | locus YCL069W, strain vba3, hits give low values 1 | locus YCR088W, strain abp1, hits give low values 0.995 | locus YDL005C, strain med2, hits give low values 1 | locus YDL035C, strain GPR1, hits give low values 0.95 | locus YDL040C, strain nat1, hits give low values 1.01 | locus YDL074C, strain BRE1, hits give low values 0.901 | locus YDL101C, strain DUN1, hits give low values 0.98 | locus YDL185W, strain tfp1, hits give low values 0.943 | locus YDL192W, strain arf1, hits give low values 0.918 | locus YDR001C, strain nth1, hits give low values 0.994 | locus YDR069C, strain doa4, hits give low values 0.991 | locus YDR101C, strain arx1, hits give low values 0.925 | locus YDR137W, strain rgp1, hits give low values 0.964 | locus YDR159W, strain sac3, hits give low values 1.02 | locus YDR162C, strain NBP2, hits give low values 0.993 | locus YDR195W, strain ref2 1.11 | locus YDR297W, strain sur2, hits give low values 0.995 | locus YDR318W, strain mcm21, hits give low values 0.962 | locus YDR334W, strain swr1, hits give low values 1.01 | locus YDR335W, strain msn5, hits give low values 1.02 | locus YDR388W, hits give low values 0.973 | locus YDR502C, strain sam2, hits give low values 0.926 | locus YEL003W, strain gim4, hits give low values 1 | locus YEL037C, strain rad23, hits give low values 1 | locus YEL061C, strain CIN8 (second series), hits give low values 1.01 | locus YEL061C, strain CIN8, hits give low values 0.992 | locus YER015W, strain faa2, hits give low values 1 | locus YER016W, strain bim1, hits give low values 1 | locus YER110C, hits give low values 0.983 | locus YER111C, strain swi4, hits give low values 1.01 | locus YER155C, strain BEM2 (second series), hits give low values 0.936 | locus YER155C, strain BEM2, hits give low values 0.992 | locus YER167W, strain BCK2, hits give low values 0.984 | locus YFR010W, strain ubp6, hits give low values 0.989 | locus YGL078C, strain dbp3, hits give low values 0.929 | locus YGL167C, strain pmr1, hits give low values 1 | locus YGL173C, strain kem1, hits give low values 0.996 | locus YGL227W, strain vid30, hits give low values 1 | locus YGL240W, strain doc1, hits give low values 0.998 | locus YGL248W, strain PDE1, hits give low values 0.998 | locus YGL253W, strain hxk2, hits give low values 0.936 | locus YGR078C, strain PAC10, hits give low values 0.982 | locus YGR135W, strain pre9, hits give low values 0.98 | locus YGR252W, strain gcn5, hits give low values 0.983 | locus YHR013C, strain ard1, hits give low values 0.986 | locus YHR027C, strain rpn1, hits give low values 0.993 | locus YHR030C, strain SLT2, hits give low values 0.992 and 1.01 | locus YHR079C, strain IRE1 (second series), hits give low values 0.952 | locus YHR079C, strain IRE1, hits give low values 0.983 | locus YHR094C, strain hxt1, hits give low values 0.977 | locus YHR129C, strain ARP1, hits give low values 0.988 | locus YHR200W, strain rpn10, hits give low values 0.949 | locus YIL066C, strain RNR3, hits give low values 0.965 | locus YIL073C, strain SPO22, hits give low values 0.941 | locus YIL125W, strain kgd1, hits give low values 0.96 | locus YIR030C, strain dcg1, hits give low values 0.97 | locus YJL092W, strain hpr5, hits give low values 0.99 | locus YJL095W, strain BCK1 (second series), hits give low values 0.997 | locus YJL095W, strain BCK1, hits give low values 0.981 and 1.01 | locus YJL115W, strain asf1, hits give low values 1.02 | locus YJL129C, strain trk1, hits give low values 0.937 | locus YJL134W, strain LCB3, hits give low values 0.992 | locus YJL154C, strain vps35, hits give low values 1.02 | locus YJL164C, strain tpk1, hits give low values 0.981 | locus YJL166W, strain qcr8, hits give low values 0.973 | locus YJL168C, strain set2, hits give low values 0.972 | locus YJL187C, strain SWE1 (second series), hits give low values 0.975 | locus YJL187C, strain SWE1, hits give low values 1 | locus YJR043C, strain POL32, hits give low values 0.999 | locus YJR066W, strain TOR1, hits give low values 0.955 | locus YJR075W, strain HOC1, hits give low values 0.976 | locus YKL009W, strain mrt4, hits give low values 0.885 | locus YKL068W, hits give low values 0.959 | locus YKL085W, strain MDH1 (second series), hits give low values 0.965 | locus YKL085W, strain MDH1, hits give low values 0.965 | locus YKL160W, strain elf1, hits give low values 0.965 | locus YKL190W, strain CNB1, hits give low values 0.984 | locus YKR026C, strain gcn3, hits give low values 0.999 | locus YKR091W, strain srl3, hits give low values 1 | locus YLL001W, strain dnm1, hits give low values 0.989 | locus YLL026W, hits give low values 1 | locus YLL041C, strain sdh2, hits give low values 0.996 | locus YLR027C, strain aat2, hits give low values 0.971 | locus YLR039C, strain RIC1, hits give low values 0.939 | locus YLR058C, strain SHM2, hits give low values 1 | locus YLR102C, strain apc9, hits give low values 0.963 | locus YLR113W, strain HOG1, hits give low values 0.995 | locus YLR221C, strain rsa3, hits give low values 0.948 | locus YLR258W, strain gsy2, hits give low values 0.989 | locus YLR262C, strain YPT6 (second series), hits give low values 0.94 | locus YLR262C, strain YPT6, hits give low values 0.937 | locus YLR268W, strain sec22, hits give low values 0.905 | locus YLR320W, strain mms22, hits give low values 0.928 | locus YLR330W, strain CHS5, hits give low values 0.981 | locus YLR342W, strain FKS1 (second series), hits give low values 0.963 | locus YLR342W, strain FKS1, hits give low values 0.989 | locus YLR357W, strain rsc2, hits give low values 1.02 | locus YLR370C, strain arc18, hits give low values 1 | locus YLR371W, strain rom2, hits give low values 0.944 | locus YLR384C, strain iki3, hits give low values 1.01 | locus YLR418C, strain cdc73, hits give low values 0.87 | locus YML016C, strain PPZ1, hits give low values 1 | locus YML032C, strain rad52, hits give low values 0.999 | locus YML120C, strain ndi1, hits give low values 0.987 | locus YML124C, strain tub3, hits give low values 0.979 | locus YMR058W, strain fet3, hits give low values 0.987 | locus YMR078C, strain ctf18, hits give low values 0.986 | locus YMR125W, strain sto1, hits give low values 1.01 | locus YMR129W, hits give low values 1.01 | locus YMR205C, strain PFK2, hits give low values 0.946 | locus YMR223W, strain ubp8, hits give low values 0.97 | locus YMR231W, strain pep5, hits give low values 1.01 | locus YMR263W, strain SAP30, hits give low values 0.97 | locus YMR307W, strain GAS1, hits give low values 1.05 | locus YNL067W, strain RPL9B, hits give low values 0.986 | locus YNL128W, strain TEP1, hits give low values 0.943 | locus YNL153C, strain GIM3, hits give low values 0.993 | locus YNL183C, strain NPR1, hits give low values 0.933 | locus YNL209W, strain ssb2, hits give low values 1.02 | locus YNL233W, strain BNI4, hits give low values 0.954 | locus YNL248C, strain rpa49, hits give low values 0.963 | locus YNL250W, strain rad50, hits give low values 0.925 | locus YNL271C, strain bni1, hits give low values 0.98 | locus YNL298W, strain CLA4, hits give low values 0.962 | locus YNL307C, strain MCK1, hits give low values 0.952 | locus YNL322C, strain KRE1 (second series), hits give low values 1.02 | locus YNR049C, strain mso1, hits give low values 1 | locus YNR052C, strain pop2, hits give low values 0.99 | locus YOL012C, strain htz1 1.17 | locus YOL147C, strain pex11, hits give low values 0.949 | locus YOR001W, strain rrp6, hits give low values 0.957 | locus YOR061W, strain CKA2, hits give low values 0.997 | locus YOR069W, strain VPS5, hits give low values 0.991 | locus YOR070C, strain gyp1, hits give low values 0.992 | locus YOR080W, strain dia2, hits give low values 1.02 | locus YOR083W, strain WHI5, hits give low values 0.961 | locus YOR106W, strain vam3, hits give low values 0.975 | locus YOR136W, strain idh2, hits give low values 0.958 | locus YOR144C, strain elg1, hits give low values 0.984 | locus YOR231W, strain MKK1, hits give low values 1.02 | locus YOR265W, strain rbl2, hits give low values 0.999 | locus YOR270C, strain vph1, hits give low values 0.817 | locus YOR290C, strain snf2, hits give low values 0.91 | locus YOR316C, strain cot1, hits give low values 0.986 | locus YPL051W, strain arl3, hits give low values 0.973 | locus YPL055C, strain LGE1, hits give low values 0.926 | locus YPL078C, strain atp4, hits give low values 0.952 | locus YPL106C, strain sse1, hits give low values 1.02 | locus YPL240C, strain hsp82, hits give low values 0.997 | locus YPL256C, strain CLN2, hits give low values 0.997 | locus YPR119W, strain clb2, hits give low values 0.964 | locus YPR141C, strain kar3, hits give low values 0.979 | locus YPR163C, strain tif3, hits give low values 0.978 | locus YPR167C, strain met16, hits give low values 0.956 | strain wtn01, hits give low values 0.911
